This is an account of results in PubChem BioAssay AID624256 (NMMLSC, 2012).

Among all 360,000 compounds or so, about 3,700 (1%) were called active. Roughly 2% stayed inconclusive and do not appear here.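 Rule for the calls: active = normalized GFP-positive differentiation at or above the plate's own cutoff, the solvent-only control mean plus 3 SD; inconclusive = no clear call, values can overlap the other calls; inactive = the rest.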 The list comes from a sample in which actives are over-represented; it also holds similar structures and randomly drawn compounds.

This assay can be described thus: induction of myeloid progenitor differentiation, primary screen, cell-based, flow cytometry, MLPCN library (AID 624256).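 For GFP+ MAC1+ double positive: cells exposed to compound for four days before flow analysis.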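 For normalized GFP-positive differentiation: cells exposed to compound for four days before flow analysis; 0% = DMSO wells and 100% = fulvestrant positive control at 5 µM.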 The following applies: ER-HoxA9 myeloid progenitors, lysozyme-GFP differentiation, at 10 µM; GFP+ MAC1+ double positive: measured here: differentiation confirmed by MAC1 staining, stronger effect = higher value; normalized GFP-positive differentiation: stronger effect = higher value. On the technique in general: In flow cytometry, cells or beads pass a laser one at a time.
For `CCCS(=O)(=O)NC(=O)C1(C)CCCN(C(=O)c2cc(C)on2)C1` (centres undefined), the GFP+ MAC1+ double positive came out at 0.6% and the outcome was inactive.

Turning to `C[C@H](NC(=O)c1nc[nH]c1C(=O)NCC(=O)OC(C)(C)C)C(=O)OCc1ccccc1`, the GFP+ MAC1+ double positive amounted to 0.8% and the call was inactive.

In the case of `Cc1ccc(C(=O)Cc2nnc(C)s2)cc1`, the GFP+ MAC1+ double positive turned out to be 0.7% and the normalized GFP-positive differentiation was 113% (active).

On to `CC(C)(O)C#Cc1ccc(CNC[C@H]2O[C@@H](n3cnc4c(=O)[nH]c(N)nc43)[C@H](O)[C@@H]2O)s1`, for which the GFP+ MAC1+ double positive is 0.8% and the result was inactive.

Take `CC(=O)N1Cc2cc(C(=O)NCc3cccc(F)c3)nc(-c3cccc(C4=CCCC4)c3)c2[C@H]1CCO`: the GFP+ MAC1+ double positive was found to be 0.3% and the outcome was inactive.

In the case of `Cc1cc(C(=O)N2CCCC2(C)C(=O)O)c(C)o1` (centres undefined), the GFP+ MAC1+ double positive was 1.3% and the compound was classed as inactive.

Turning to `CC1CCCN(C(=O)Cn2c(=O)oc3cc(S(=O)(=O)N4CCCCC4C)ccc32)C1` (centres undefined), the GFP+ MAC1+ double positive came out at 2.1% and the compound was called inactive.

For the compound `Nc1cccc(-c2cncc(N3CCN(Cc4ccccn4)CC3)n2)c1`, the GFP+ MAC1+ double positive was 0.8% and the compound was classed as inactive.

Regarding `CCOP(=O)(OCC)C(Cc1ccccc1)N=C(c1ccccc1)c1ccccc1` (centres undefined), the GFP+ MAC1+ double positive was 1% and the compound was called inactive.

For the compound `FC(F)(F)Oc1ccccc1C(c1nnnn1C1CCCCC1)N1CCN(C/C=C/c2ccccc2)CC1` (centres undefined), the GFP+ MAC1+ double positive was determined as 1.6% and the compound was called inactive.

For the compound `COc1ccc(CNC(=O)C2(CC3CC(c4ccccc4)=NO3)CCN(C(=O)c3cccc(O)c3)CC2)cc1` (centres undefined), the GFP+ MAC1+ double positive is 1.8% and the compound was called inactive.

Regarding `CCOC(=O)/C=C/C(=O)OCC(=O)NC(c1ccccc1)c1ccccc1`, the GFP+ MAC1+ double positive turned out to be 0.4% and the outcome was inactive.

Take `CCc1nc2c(OCc3ccc(Cl)cc3Cl)cccn2c1N(C)C(=O)C(C)C`: the GFP+ MAC1+ double positive came out at 1.8% and the outcome was inactive.

Turning to `Nc1ccc(C(=O)Nc2ccccc2N)cc1`, the GFP+ MAC1+ double positive is 1.3% and the normalized GFP-positive differentiation was 21.2% (active).

Consider `CCOC(=O)N1CCN(C(=O)C2CC(c3ccc(F)cc3)=NO2)CC1` (centres undefined), for which the GFP+ MAC1+ double positive was determined as 1.8% and the compound was classed as inactive.

For `CC1=C(C(=O)N2CCOCC2)CC(CC(=O)NCc2cccs2)C(=O)N1CCCN1CCCC1=O` (centres undefined), the GFP+ MAC1+ double positive came to 1.4% and the compound was called inactive.

Take `CN(C)c1ccc(C=C2C(=O)OC3(CCCC3)OC2=O)cc1`: the GFP+ MAC1+ double positive amounted to 0.1% and the call was inactive.

As to `Clc1ccc(-n2nnnc2-c2cnc(-c3ccccn3)nc2-c2cccs2)cc1`, the GFP+ MAC1+ double positive worked out at 0.7% and the outcome was inactive.

As for `Cc1cc2c(cc1C)N1C(=O)c3cc4ccccc4cc3NC(=O)C1C(=O)N2` (centres undefined), the GFP+ MAC1+ double positive was 1.5% and the compound was classed as inactive.

Turning to `COc1ccc(-c2cc(NC=O)c3ncc(-c4ccccc4)n3c2)cc1OC`, the GFP+ MAC1+ double positive was determined as 3.3% and the result was inactive.

Consider `CC(C)CNC(=O)COC(=O)/C=C/c1ccco1`, for which the GFP+ MAC1+ double positive is 0.7% and the call was inactive.

Regarding `O=C1NC[C@H](CCCCN2C[C@H](Cc3ccc(O)cc3)N(CC3CCCCC3)C(=O)C2=O)N(CCc2ccccc2)C1=O`, the GFP+ MAC1+ double positive came out at 0.6% and the compound was called inactive.

Turning to `COc1cc(OC)cc(C(=O)NCCCn2ccnc2)c1`, the GFP+ MAC1+ double positive came to 0.7% and the result was inactive.

Take `CC(C)CC(COCc1ccc(Cl)cc1)N1CCN(C(=O)c2ccc(C(F)(F)F)cc2)CCC1=O` (centres undefined): the GFP+ MAC1+ double positive was 5.1% and the normalized GFP-positive differentiation is 7.54% (active).

Take `COc1ccc2nc(N3C(=O)C(O)=C(C(=O)c4ccco4)C3c3ccco3)sc2c1` (centres undefined): the GFP+ MAC1+ double positive amounted to 0.8% and the outcome was inactive.

Take `Cc1ccccc1-c1nc(NC(C)C)nc2cc(-c3ccccc3)sc12`: the GFP+ MAC1+ double positive was found to be 0.6% and the compound was classed as inactive.

Turning to `CCOC(=O)c1ccn(S(=O)(=O)c2ccc(C)cc2)c1-c1ccccc1`, the GFP+ MAC1+ double positive came to 1.4% and the compound was classed as inactive.

As to `COc1cc(-c2noc(C3CCCN(S(=O)(=O)c4cccc(Cl)c4)C3)n2)cc(OC)c1OC` (centres undefined), the GFP+ MAC1+ double positive was found to be 16.1% and the normalized GFP-positive differentiation was 28.5% (active).

For `O=C(CN1CCN(C(=O)c2ccco2)CC1)Nc1ccc(Cl)c(C(F)(F)F)c1`, the GFP+ MAC1+ double positive is 0.9% and the result was inactive.

`O=S1(=O)CC(N2CCN(c3ccccn3)CC2)CN1Cc1ccc(F)cc1` (centres undefined): the GFP+ MAC1+ double positive was 0.9% and the compound was called inactive.

For the compound `CCCCc1nc2ccc(F)cc2cc1C`, the GFP+ MAC1+ double positive came to 0.5% and the compound was classed as inactive.

On to `CC1CCCC(NC(=O)c2cc(S(=O)(=O)N3CCCCC3)ccc2Cl)C1C` (centres undefined), for which the GFP+ MAC1+ double positive stood at 1.2% and the compound was classed as inactive.

`CCCCCNC(=O)C1C(=O)Nc2ccccc2C(=O)N1C(C)(C)C` (centres undefined): the GFP+ MAC1+ double positive was determined as 0.8% and the compound was called inactive.

As to `CC(C)(C)NC(=O)NC(=O)COC(=O)CCC1CCCCC1`, the GFP+ MAC1+ double positive was found to be 0.5% and the outcome was inactive.

Regarding `CC1Cc2ccccc2N1S(=O)(=O)c1cccc(C(=O)NCC(c2ccco2)N2CCCC2)c1` (centres undefined), the GFP+ MAC1+ double positive was found to be 1.4% and the normalized GFP-positive differentiation was 21.5% (active).

As to `COc1ccccc1N1CCN(C(=O)c2cc3c(-c4ccc(Cl)cc4)nn(C)c3s2)CC1`, the GFP+ MAC1+ double positive turned out to be 3.7% and the compound was called inactive.

For the compound `Nc1c(C(=O)c2cccs2)sc2nsc(SCCN3CCCCC3)c12`, the GFP+ MAC1+ double positive came to 6% and the normalized GFP-positive differentiation is 344% (active).

Regarding `CC(=O)N(CCCN(C)C)c1nc2ccc(C)cc2s1`, the GFP+ MAC1+ double positive worked out at 0.6% and the normalized GFP-positive differentiation was 33.5% (active).

For the compound `Cc1cccc(C)c1NC(=O)C(c1ccc(C(F)(F)F)cc1)n1c(=O)c(-c2ccco2)nc2ccccc21` (centres undefined), the GFP+ MAC1+ double positive turned out to be 2.6% and the compound was called inactive.

In the case of `CN(C)c1cccc(NC(=O)c2ccc(-c3ccc(F)c(F)c3)c3ccoc23)c1`, the GFP+ MAC1+ double positive came out at 1.3% and the call was inactive.

Regarding `COc1cccc(-c2nn(-c3ccccc3)cc2/C=C(\C#N)C(=O)NCCCn2ccnc2)c1`, the GFP+ MAC1+ double positive came out at 0.5% and the normalized GFP-positive differentiation was 58.2% (active).

With `Cc1cc2nc3c(=O)n(Cc4ccccc4)c(=O)[nH]c3nc2cc1N`, the GFP+ MAC1+ double positive is 5% and the normalized GFP-positive differentiation is 282% (active).

On to `CCCc1nc2c3ccccc3ccn2c1Cc1ccccc1C(F)(F)F`, for which the GFP+ MAC1+ double positive was determined as 1.1% and the compound was called inactive.

As to `CO/N=C/CC(=O)c1ccc(OC)cc1`, the GFP+ MAC1+ double positive worked out at 0.8% and the call was inactive.

As for `CC1CCCN(C(=O)c2cc(-c3ccco3)nc3ccccc23)C1` (centres undefined), the GFP+ MAC1+ double positive turned out to be 0.2% and the compound was called inactive.

On to `Cc1ccc2nc(-c3ccccc3)c(CC3CCCCC3)n2c1`, for which the GFP+ MAC1+ double positive turned out to be 0.3% and the compound was called inactive.

Take `NNC(=O)c1oc2nc(-c3ccccc3)cc(-c3ccco3)c2c1N`: the GFP+ MAC1+ double positive was determined as 1% and the normalized GFP-positive differentiation was 38.1% (active).

As to `CC(C(=O)O)N1C(=O)c2cccc3cccc1c23` (centres undefined), the GFP+ MAC1+ double positive is 1.4% and the outcome was inactive.

For `CC1Cc2ccccc2N1S(=O)(=O)c1cccc(C(=O)OCC(=O)N2CCOCC2)c1` (centres undefined), the GFP+ MAC1+ double positive came to 1% and the outcome was inactive.

In the case of `C=CCC[C@@H](CCCCC)OC(=O)/C=C/[C@@H](O)[C@H](O)C[C@H](O)CC=C`, the GFP+ MAC1+ double positive stood at 0.4% and the compound was classed as inactive.

As to `CN(C)C(=O)c1cccc(-c2cnc3c(NC=O)cc(-c4ccc(F)cc4)cn23)c1`, the GFP+ MAC1+ double positive was 1.2% and the compound was classed as inactive.

With `COc1cc(C=C(OC(C)=O)c2ccc3c(c2)OCO3)cc(OC)c1OC`, the GFP+ MAC1+ double positive is 0.8% and the compound was classed as inactive.
